In the library only some 2.7% were active in any assay of this set; here they are far more common.
DNA FID counter: compounds displacing fluorescent DNA intercalator, primary screen, artefact control for HCV NS3 helicase inhibitor project, biochemical, FID fluorescence. DNA fluorescent intercalator displacement. 290,000 compounds, 0.17% hits. inhibition, % at 7.9 µM; in the data active = inhibition above about 37%;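 note: higher means more ethidium bromide displaced from hairpin DNA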
ANO1 activ: TMEM16A chloride channel activators or potentiators, primary screen, cell-based, HTS; Anoctamin-1 (Mus musculus), Q8BHY3; HEK293 TMEM16A/YFP-H148Q/I152L, iodide quench fluorescence; active compounds read low; B-score at 10 µM; 340,000 compounds, 0.3% hits;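 active = fluorescence-ratio B-score plate-corrected deviation score at least 3 library SD below zero, with starting fluorescence score within 5 deviations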;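 note: channel opened by trigger with iodide after compound preincubation; score built on the fluorescence ratio of max minus min over baseline; more negative score means more quench and so TMEM16A activation or potentiation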
Target sequence (Q8BHY3 whole entry, looked up): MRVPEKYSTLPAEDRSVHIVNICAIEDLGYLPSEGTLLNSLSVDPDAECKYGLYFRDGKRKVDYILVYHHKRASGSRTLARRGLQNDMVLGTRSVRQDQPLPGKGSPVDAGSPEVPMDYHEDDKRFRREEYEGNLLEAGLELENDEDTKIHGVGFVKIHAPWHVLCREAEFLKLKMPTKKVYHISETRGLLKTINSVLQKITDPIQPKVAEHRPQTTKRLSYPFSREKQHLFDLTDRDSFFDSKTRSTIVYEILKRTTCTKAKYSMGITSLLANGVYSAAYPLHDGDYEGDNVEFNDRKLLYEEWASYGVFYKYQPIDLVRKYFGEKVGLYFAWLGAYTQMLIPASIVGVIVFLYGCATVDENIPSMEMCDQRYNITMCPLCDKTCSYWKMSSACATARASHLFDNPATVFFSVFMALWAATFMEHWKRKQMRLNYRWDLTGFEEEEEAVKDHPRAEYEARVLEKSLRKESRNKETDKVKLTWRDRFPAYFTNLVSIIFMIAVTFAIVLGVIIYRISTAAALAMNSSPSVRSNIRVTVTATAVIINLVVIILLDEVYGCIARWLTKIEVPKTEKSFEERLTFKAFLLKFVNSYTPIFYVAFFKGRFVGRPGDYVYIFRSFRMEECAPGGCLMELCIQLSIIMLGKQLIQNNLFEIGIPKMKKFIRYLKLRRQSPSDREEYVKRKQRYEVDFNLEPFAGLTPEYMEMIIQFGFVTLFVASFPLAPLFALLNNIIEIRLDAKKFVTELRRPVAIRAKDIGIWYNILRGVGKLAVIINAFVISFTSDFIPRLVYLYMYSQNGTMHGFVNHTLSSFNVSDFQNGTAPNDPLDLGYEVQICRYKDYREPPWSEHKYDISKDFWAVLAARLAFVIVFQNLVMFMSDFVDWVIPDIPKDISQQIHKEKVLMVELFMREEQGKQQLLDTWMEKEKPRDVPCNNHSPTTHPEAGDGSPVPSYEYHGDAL
PP1 counter: PP1-alpha phosphatase inhibitors, primary screen, counter-screen for PP5 inhibitor project, biochemical, fluorescence, OMFP substrate, single point. inhibition, % at 6.7 µM. 320,000 compounds, 0.9% hits. Serine/threonine-protein phosphatase PP1-alpha catalytic subunit (Homo sapiens), P62136. purified PP1alpha;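 active = inhibition above the mean inhibition of all tested compounds plus 3 SD, computed separately for each screening campaign, cut at about 15% in these data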
PP5 inh: PP5 phosphatase inhibitors, primary screen, biochemical, fluorescence; Serine/threonine-protein phosphatase 5 (Homo sapiens), P53041; purified PP5c, OMFP substrate fluorescence; inhibition, % at 6.7 µM; 320,000 compounds, 0.18% hits; AID 1987, 2009;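 active = inhibition above the campaign's mean inhibition across all tested compounds plus 3 SD, cut at about 9.5% in these data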
PREPL inhibitor: PREPL enzyme inhibitors, primary screen, biochemical, fluorescence polarization; 320,000 compounds, 0.68% hits; inhibition, % at 5.96 µM; Prolyl endopeptidase-like (Homo sapiens), Q4J6C6; recombinant PREPL, fluorescence polarization activity-based probe; in the data active = inhibition above about 43%
TMEM16A inh: TMEM16A chloride channel inhibitors, primary screen, cell-based, HTS; Anoctamin-1 (Mus musculus), Q8BHY3; HEK293 TMEM16A/YFP iodide influx fluorescence, ionomycin; normalized B-score (activity score, 25-100; higher = stronger inhibition) at 10 µM; 310,000 compounds, 1.2% hits; AID 588511, 2011;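 active = ratio plate-corrected score three or more library SD toward inhibition, starting fluorescence score within five deviations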;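 note: score derived from kinetic fluorescence span divided by baseline fluorescence per well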
Of the large screens only hits and unclear results are named; the others gave an inactive call.

CC1CCCCN1S(=O)(=O)c1ccc(C(=O)N(CCCN(C)C)c2nc3ccc(Br)cc3s2)cc1 (stereo unspecified)	DNA FID counter 38
c1ccc2c(Nc3nc(N4CCOCC4)c4ccccc4n3)cccc2c1	PREPL inhibitor 53.3
CN(c1ccccc1)S(=O)(=O)c1cccc(NC(=O)CSc2nncs2)c1	none
COc1ccc(Cl)cc1NC(=S)NCCSc1ccc(C)cc1	TMEM16A inh 100
CCOc1ccc(CCNC(=O)CCC(=O)N2CCOc3ccc(C)cc32)cc1OCC	ANO1 activ -14
CCCCC1=CC2=CC(=O)C(C)(OC(=O)CC)C(=O)C2=CN1CC(C)C (stereo unspecified)	none (no result: DNA FID counter)
CC(=O)NC1(NC(C)=O)CCN(C)CC1	none
O=C(N=Nc1c(O)[nH]c2ccccc12)c1cc(NS(=O)(=O)c2cccs2)cc(NS(=O)(=O)c2cccs2)c1	PP1 counter 16.4
S=C(NCc1ccccn1)NN=Cc1ccccn1	none (no result: DNA FID counter, PP1 counter, PP5 inh, PREPL inhibitor, TMEM16A inh)
CC(=O)Nc1ccc(N/C(N)=N/c2nc(C)cc(C)n2)cc1	none
O=c1cc(CSc2ccc(Cl)cc2)nc(-c2ccccn2)[nH]1	PP1 counter 16
CCCn1nc([N+](=O)[O-])c(C(C#N)c2nc3ccccc3o2)c(Cl)c1=O (stereo unspecified)	TMEM16A inh 100
CCc1nnc(NC(=O)CSc2nnc(-c3ccccc3OC)n2-c2ccc(C)cc2)s1	none
CCCCCCCCCCCCCCCC[n+]1ccccc1	none (no result: DNA FID counter, PP1 counter, PP5 inh, PREPL inhibitor, TMEM16A inh)
COc1cccc(CN(C)C(=O)c2cc(COc3ccc(-n4cncn4)cc3)on2)c1	TMEM16A inh 25
COC(=O)c1c(C)oc2ccc(N(C(=O)c3ccncc3)S(=O)(=O)c3ccc(C)cc3)cc12	TMEM16A inh 100
CCOc1ccccc1N1CCN(C(=O)c2ccccc2SCC(=O)N2CCCC2)CC1	none
O=C(c1cc(COc2ccc(F)cc2Cl)on1)N1CCCCCC1	none
Cc1cc(OCc2cc(C(=O)N3CCC(Oc4cccnc4)CC3)no2)cc(C)c1Cl	TMEM16A inh 100
CCOc1ccc(CCNC(=O)c2ccc(NC3=NC4CS(=O)(=O)CC4S3)cc2)cc1 (stereo unspecified)	none
CCOC(=O)C(NC(=O)c1ccccc1)C(C)(C)SCc1ccccc1 (stereo unspecified)	none (no result: DNA FID counter, PP1 counter, PP5 inh, PREPL inhibitor, TMEM16A inh)
CCCCCCCCOC(=O)c1c(CSC(=N)N)n(C)c2cc(Br)c(OC(C)=O)cc12	PP1 counter 17
CC(C)(C)NC(=O)N1CCC(CO)(Cc2ccccc2Cl)CC1	ANO1 activ -6.9
Cc1ccc(OCC(=O)NNC(=O)C(C)Sc2ncnc3sc(C)c(C)c23)cc1 (stereo unspecified)	TMEM16A inh 100
Oc1ccc(CCNc2ncnc3ccc(Cl)cc23)cc1	TMEM16A inh 100
Cc1ccc(C)c(S(=O)(=O)N2CCN(C(=O)CCc3c[nH]c4ccccc34)CC2)c1	none (no result: DNA FID counter, TMEM16A inh)
Cn1c(-c2ccccc2)c(/C=N/NC(=O)c2ccc(O)cc2)c2ccccc21	none
CCOc1cc(/C=C(\C#N)C(=O)Nc2cccc(C(=O)O)c2)ccc1OCc1ccccc1Cl	TMEM16A inh 100
CC(C)Cc1ccc(C(C)C(=O)Nc2ccc(O)cc2)cc1 (stereo unspecified)	TMEM16A inh 100
COc1cccc(NC(=O)c2ccccc2Br)c1	none
COc1cc(C(=O)NCC(=O)Nc2ccc(F)c(F)c2)ccc1OCC(=O)N1CCOCC1	none (no result: DNA FID counter)
CC(=O)NC(c1ccc(Cl)cc1)c1ccc2cccnc2c1O (stereo unspecified)	none (no result: DNA FID counter, PP1 counter, PP5 inh, PREPL inhibitor, TMEM16A inh)
Cc1ccccc1NC(=O)CSc1nnc(-c2ccco2)c(-c2ccco2)n1	TMEM16A inh 25
Cc1nc(-c2ccccn2)nc(SCC(=O)c2ccccc2)c1Cl	PP1 counter 15.3
CNC(=S)N1CCN(c2c(F)cc3c(=O)c(C(=O)O)cn(C4CC4)c3c2OC)CC1C (stereo unspecified)	PP1 counter 15.9
COc1ccc(CCn2c(C3CCCCC3)nc3c(c(=O)c4ccccc4n3C)c2=O)cc1	PP1 counter 16.2
S=c1[nH]nc(Cc2cccc3ccccc23)n1-c1ccccc1	ANO1 activ -7.2
COc1ccc(S(=O)(=O)N(Cc2cccs2)C2CCCC2)cc1	TMEM16A inh 100
O=C(NNC(=S)NC(=O)c1sc2ccccc2c1Cl)c1ccc(Cl)cc1	ANO1 activ -9.3, TMEM16A inh 100
CC1(C)CC(=O)c2cnc(NC(=O)CSC(=S)N3CCCCC3)nc2C1	none
CCC(Oc1ccc2c(=O)c(-c3ccccc3OC)coc2c1)C(=O)OCc1ccccc1 (stereo unspecified)	PP1 counter 17
O=C(Cn1cc([N+](=O)[O-])cn1)Nc1cccnc1	none
CCOc1ccc(N2C(=O)Nc3ccc(Br)cc3C2(O)C(=O)NCCN(C)C)cc1 (stereo unspecified)	none
Cc1cccc(C(=O)NC(=S)NNC(=O)c2cccs2)c1	none
CC(C)(C)C(=O)NC(=S)NNC(=O)c1ccc(-c2ccccc2)cc1	ANO1 activ -10, TMEM16A inh 100
Cc1ccccc1CNC(=O)C(=O)Nc1nccs1	none
CCOC(=O)c1c(NC(=O)C2COc3ccccc3O2)sc(C(C)=O)c1C (stereo unspecified)	none
CCCCC1C2=C(CC(C)(C)CC2=O)OC2=C1C(=O)CC(C)(C)C2	none
O=C(CSc1nnc2scc(-c3ccccc3)n12)c1ccc2c(c1)OCCO2	none
O=S(=O)(c1ccc2[nH]ccc2c1)N1CCCCCC1	none
CCN(C[C@H]1N[C@@](CC)(C(=O)OC)[C@H]2C(=O)N(Cc3ccccc3)C(=O)[C@@H]12)C(=O)c1ccc(C(C)(C)C)cc1	none (no result: DNA FID counter, ANO1 activ, PP1 counter, PP5 inh, TMEM16A inh)
CC1=NN(C(N)=S)C(=O)C1N=Nc1c(C)cc(C)cc1C (stereo unspecified)	PP1 counter 16.9
Cc1ccccc1-n1c2nc(=O)n(C)c(=O)c-2cc2ccccc21	TMEM16A inh 100
CCC1(CC)NC(=O)N(CC(=O)OCC(=O)Nc2sccc2C#N)C1=O	none
Cc1cccc2cc(CN(Cc3ccccc3)C(=S)NCCCN(C)C)c(=O)[nH]c12	DNA FID counter 48
Cc1cc(-c2ccccc2)n(-c2cc(N/N=C/c3ccccc3O)ncn2)n1	PP1 counter 16
Clc1ccc(-c2ccnc(Oc3cc(Cl)ccc3Cl)n2)cc1	TMEM16A inh 25
O=C(COc1ccccc1)Nc1nnc(-c2ccc(Cl)s2)o1	PP1 counter 19.4
CN(C)c1ccc(NC(=O)CCn2c(=S)oc3ccccc32)cc1	PREPL inhibitor 58
CC(=O)c1c(C)[nH]c(C(=O)OCC(=O)N(Cc2ccccc2)C(C)(C)C)c1C	none (no result: DNA FID counter, PP1 counter, PP5 inh, PREPL inhibitor, TMEM16A inh)
COc1ccc(NC(=O)NNC(=O)COc2ccc3ccccc3c2)cc1OC	none

Source: PubChem
